Data published in PubChem BioAssay (NCI).
“And” between values parts separate entries of the source, which are not always exact repeats. Equal entries are not always repeated. Compounds without any hit were thinned out: in the full panel of roughly 83,000, 20% have a hit.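 Single-concentration screen, 48 h exposure, 96-well plates. Endpoint: percent growth. Below 10 = active.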 Values without a mark were called inactive. The source made the active and inactive calls.

Key:
Experiment in all cases: NCI-60 one-dose screen, 48 h (100 = growth as untreated, 0 = no growth, -100 = all killed)
Conditions in all cases: 10 µM unless noted
NCI-H23 lung = system: NCI-H23 lung
NCI-H226 lung = system: NCI-H226 lung
NCI-H322M lung = system: NCI-H322M lung
HOP-62 NSCLC = system: HOP-62 NSCLC
NCI-H460 lung = system: NCI-H460 lung
HOP-92 NSCLC = system: HOP-92 NSCLC
NCI-H522 lung = system: NCI-H522 lung
A549/ATCC NSCLC = system: A549/ATCC NSCLC
786-0 renal = system: 786-0 renal
COLO 205 colon = system: COLO 205 colon
DU-145 prostate = system: DU-145 prostate
K-562 leukemia = system: K-562 leukemia
MALME-3M melanoma = system: MALME-3M melanoma
MDA-MB-231 breast = system: MDA-MB-231 breast
RXF 393 renal = system: RXF 393 renal
SF-268 CNS = system: SF-268 CNS
SF-295 CNS = system: SF-295 CNS
SF-539 CNS = system: SF-539 CNS
UACC-257 melanoma = system: UACC-257 melanoma
M14 melanoma = system: M14 melanoma

Structure (SMILES)	growth (NCI-H23 lung)	growth (NCI-H226 lung) [%]	growth (NCI-H322M lung) [%]	growth (HOP-62 NSCLC)	growth (NCI-H460 lung)	growth (HOP-92 NSCLC) [%]	growth (NCI-H522 lung)	growth (A549/ATCC NSCLC)	growth (786-0 renal)	growth (COLO 205 colon)	growth (DU-145 prostate)	growth (K-562 leukemia)	growth (MALME-3M melanoma) [%]	growth (MDA-MB-231 breast)	growth (RXF 393 renal)	growth (SF-268 CNS)	growth (SF-295 CNS)	growth (SF-539 CNS)	growth (UACC-257 melanoma)	growth (M14 melanoma)
NCCOCCOc1ccccc1	97.2%	103	96.1	109%	103%	64.8	93.1%	104%	100%	113%	101%	108%	97.8	114%	124%	97.8%	103%	108%	106%	102%
Cc1ccc(-c2nc3nc(-c4ccccc4)nc(N4CCN(S(=O)(=O)c5ccccc5)CC4)c3o2)cc1	88.3%	76.5	101	72.3%	73.3%	95.1	72.9%	91.5%	61%	125%	96.6%	97.7%	84.2	72.4%	66.3%	66.8%	74.7%	52.5%	99%	96.7%
O=C(N=Nc1c(O)[nH]c2ccccc12)Nc1ccc(Br)cc1	101%	83.6	70.9	98.4%	92.1%	66.5	72.3%	98.9%	89.6%	97.8%	93.3%	79%	86.1	110%	82.4%	86.2%	93%	83.6%	115%	89.8%
O=C(/C=C/c1ccccc1)c1cccs1	94.1% and 105%	103	106	98.7% and 114%	93.3% and 109%	79.3	73.6% and 94.2%	93.9% and 94.3%	89.5% and 94.2%	112% and 120%	97.8% and 93.1%	106% and 71.2%	119	111% and 109%	106% and 102%	98.4% and 98.3%	97.7% and 95.1%	105% and 111%	96.3% and 106%	98.1% and 112%
Cc1nn(-c2nc(-c3cc4ccccc4oc3=O)cs2)c(C)c1N=Nc1ccccc1	98%	105	97.3	102%	108%	79.9	97.8%	114%	104%	114%	90.4%	93%	96.5	87.8%	112%	105%	104%	102%	103%	110%
COc1cc(-c2[nH]ncc2Nc2ccc(Cl)cc2)cc(OC)c1OC	55.5%	73.2	64.2	50.1%	73.6%	60	51.5%	67.6%	64.3%	107%	102%	47.2%	69.4	62.6%	89.4%	84.5%	42.7%	70.1%	64.6%	71.3%
CNC(=O)c1cc(Oc2ccc3nc(NC(=O)Nc4ccc(C(F)(F)F)cc4)sc3c2)ccn1	63.4%	85.6	80.5	67.4%	33.4%	74.4	42.4%	1.79% (active)	35.4%	58.7%	48.9%	76.3%	20.8	63.5%	85.5%	65%	63.2%	82.2%	86.7%	35.8%
CCOC(=O)c1nc2c3ccccc3cnn2c1C(=O)c1ccc(OC)cc1	84.4%	81.9	101	77.4%	103%	86.5	95.2%	87.2%	102%	97.5%	105%	96.9%	102	81.7%	106%	103%	98.7%	97.7%	95.4%	101%
O=C(NNc1ccccc1)C1CCCN1 (stereo not given)	98.8%	80.9	86	76.7%	99.1%	108	52.2%	75.9%	89.2%	103%	60.7%	11%	76.4	86.1%	107%	64.6%	85%	80.5%	88.6%	43.1%
O=C(CC1(O)C(=O)Nc2ccc(Br)cc21)c1ccc(Cl)cc1 (stereo not given)	96.8%	80.1	105	88.7%	106%	86.1	81%	90.5%	114%	109%	107%	98.2%	103	98.8%	96.4%	97.5%	106%	108%	88.1%	99.3%
Cc1ccc(-c2nc(SCC(=O)c3ccc(C#N)cc3)[nH]c(=O)c2C#N)cc1	105%	110	106	103%	115%	108	82.1%	98.4%	96.1%	88.9%	102%	96.3%	99.2	100%	117%	96%	103%	92.2%	100%	96.7%
N=C1/C(=C2\NC3C=CC=CC3S2)C(c2ccc(Cl)cc2)C2C(=O)N(c3ccccc3)C(=S)N12 (stereo not given)	97.4%	91.6	101	105%	107%	102	101%	100%	101%	113%	114%	102%	100	102%	95.7%	99.5%	103%	99.4%	107%	102%
CCC(=O)Oc1cc(Cl)c(Cl)cc1Cl	102%	97.7	104	105%	104%	100	99.8%	101%	98.2%	113%	103%	101%	108	114%	113%	97.9%	96%	97.1%	95.8%	99.5%
